Chronic BCR inh – blocks chronic active B-cell receptor signaling | Potency, µM (top dose mostly 46.1 µM), inactives show at the top dose activity change, negative = inhibition, hits mostly inhibitors | AID 493014 | ABC-DLBCL IkBa-CBG/CBR reporter, luminescence ratio, 4 h | hit rate 0.05% among 340,000; active = well fitted inhibition curve with a large enough effect in the signal ratio, with a control signal flat, not every such curve was filed as active; inconclusive = small, poorly fitted or top-dose-only effect, or effect the other way, or a change in a side signal; the % refers to the signal ratio;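 also: potency is read from the fitted curve at half-maximal effect; plate controls were basal doxycycline-induced cells for no effect and cells given 10 µM MG132 for full effect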
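TMD8 ABC-DLBCL cells carrying doxycycline-inducible green luciferase fused to IkappaBalpha plus unfused red luciferase were exposed to compounds (up to 46 uM) for 4 hrs at 37C. Activity came from the overlap-corrected green/red luminescence ratio.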
SW480 rerep – DNA re-replication induction in SW480 cells; SW480 DNA re-replication, Hoechst DNA content imaging, 48 h; Potency, µM (doses to about 46.1 µM), for inactives: at the highest dose re-replication activation, most hits filed as activators; hit rate 1.8% among 340,000; AID 624297; also: potency is read from the fitted curve at half-maximal effect; % of control where 0% means no effect; nearly all actives have a fitted effect of over 55% in size
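250 cells/well; 23 nL cpd via pin tool; 48 hr, 37 C, 5% CO2; Hoechst 40 min; imager read of total nuclear intensity, ex 405/em 500-530 nm.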
DT40 TDP1 CPT – DT40-hTDP1 cell growth loss with CPT; chicken DT40 Tdp1-/-;hTDP1 cells + 20 nM CPT, ATP luminescence, 48 h; Potency, µM (titrated, usually from 46.2 µM), inactives show at the top dose activity change, negative = growth inhibition, usual class: inhibitors; hit rate 12% among 420,000; AID 686979; also: potency is read from the fitted curve at half-maximal effect; % is scaled to controls: 0 for no effect and ±100 for the full control effect; nearly all actives have a fitted effect of over 55% in size
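Cell growth measured by CellTiter-Glo luminescence after a minimum 48 h, 37 C compound exposure with 20 nM CPT in Tdp1-knockout DT40 cells stably expressing hTDP1, seeded 400/well; qHTS titration format.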
MCF10A rereplic – DNA re-replication induction in MCF 10a cells | Potency, µM (top dose mostly 46.1 µM), inactives show top-dose activity, positive = re-replication, usual class: activators | hit rate 2.9% among 350,000 | MCF 10A DNA re-replication, Hoechst nuclear intensity, 48 h | AID 624296; also: potency is read from the fitted curve at half-maximal effect; % of control where 0% means no effect; nearly all actives have a fitted effect of over 50% in size
DT40 TDP1 no CPT – qHTS for Inhibitors of human tyrosyl-DNA phosphodiesterase 1 (TDP1): qHTS in cells in absence of CPT | AID 686978, 2013 | Potency, µM (series often up to 46.2 µM), for the others: top-dose activity change, negative = growth inhibition, hits mostly inhibitors | DT40 Tdp1-/- hTDP1 cells, no CPT, ATP luminescence, 48 h | hit rate 15% among 420,000; also: potency is read from the fitted curve at half-maximal effect; % is scaled to controls: 0 for no effect and ±100 for the full control effect; nearly all actives have a fitted effect of over 55% in size
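Compound effects on proliferation are scored in DT40 Tdp1-/-;hTDP1 cells in the absence of CPT. ATP levels (CellTiter-Glo luminescence) are recorded after a ≥48 hr, 37 °C incubation.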
IL1B secr inh – inflammasome signaling inhibition, IL-1 beta readout | activity change, % at 57.5 µM | hit rate 4.7% among 360,000 | AID 743279 | THP-1 LPS/ATP IL-1B secretion, AlphaLISA, 16 h; stronger effect = lower value; in the data active = activity change below about -50%; inconclusive = mostly about -30% to -49%; also: % is scaled to controls: 0 for no effect and ±100 for the full control effect
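Secreted IL-1B measured by AlphaLISA bead assay after 16 h compound exposure of THP-1 cells; compounds (final up to 57.5 uM) added 1 h before LPS (250 ng/mL) and ATP (1.25 mM) stimulation; lower signal means less secretion.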
* marks the source's active call; other numbers are inactive results; ? = inconclusive; · = no result shown; ! = a repeat was not active; [ ] = remark or other dose. Sampled rows, rich in hits. Any-hit rate of the full collection: about 19%. Unless noted, calls follow the shape of the dose curve; as a rule, active = well fitted curve in the direction sought with a large enough effect; inconclusive = small, poorly fitted or top-dose-only effect, or another doubt; inactive = no such curve, though single readings can be large; an effect the other way counts as inactive or inconclusive.

SMILES	Chronic BCR inh	SW480 rerep	DT40 TDP1 CPT	MCF10A rereplic	DT40 TDP1 no CPT	IL1B secr inh
CC(OC(=O)c1cccnc1Cl)C(=O)Nc1ccc2c(c1)OCCO2 (configuration not stated)	-3.5%	-6.5%	-19.6%	14.5%	-2.4%	23.5
CCOc1ccc(NC(=O)CN(C)C(=O)c2ccc(C)o2)cc1OCC	-0.4%	-17.0%	16.4%	-0.6%	-13.2%	10.9
O=C(COc1ccccc1)NCC(c1ccco1)N1CCN(c2ccccc2F)CC1 (configuration not stated)	-9.9%	?	?	81.9%	?	-13.7
Cc1cc(C(=O)CSc2n[nH]c(N)n2)c(C)n1-c1ccc2c(c1)OCO2	0.8%	0.3%	?	15.6%	23.1µM*	-10.8
O=C(Nc1ccccc1O)c1c(O)c2c([nH]c1=O)CCCC2	?	16.4µM*	?	20.6µM*	?	-67.6*
COc1ccc(N2CCN(C(CNS(=O)(=O)c3ccc4c(c3)OCCO4)c3ccco3)CC2)cc1 (configuration not stated)	4.7%	-1.1%	13µM*	?	?	-6.0
COCCNC(=O)Cn1nc(-c2ccc(C)cc2)ccc1=O	3.5%	-23.8%	3.1%	11.6%	-6.4%	-14.1
COC(=O)c1ccc(COC(=O)c2ccc(C)c(S(=O)(=O)N3CCCCC3)c2)cc1	?	-42.3%	29.1µM*	5.9%	?	33.3
COc1ccc2c(c1)CCc1cnc(-n3ncc(C(=O)N(C)CC4CCCN(C)C4)c3C)nc1-2 (configuration not stated)	·	·	-11.3%	·	-9.7%	·
Cc1ccc(S(=O)(=O)N2CCC(C)CC2)cc1[N+](=O)[O-]	-0.9%	-0.3%	5.7%	-0.2%	-4.3%	8.3
CCCN(CC(=O)Nc1cc(Cl)ccc1Cl)C(=O)c1ccccc1SCC(=O)N1CCCC1	?	17.9%	?	12.9%	-29.8%	-11.0
O=C(CN1CCCCC1)N1CCCc2c1c(=O)oc1ccc(OCc3ccccc3)cc21	7.4%	0.8%	?	12.5%	?	-19.2
COc1ccccc1NC(=O)/C(C#N)=C/C=C/c1ccco1	-0.2%	0.92µM*	1.3µM*	8.2µM*	1.16µM*	22.9
C/C(N)=C(/C#N)C(=O)CSc1nc2ccccc2c(=O)n1-c1ccccc1C	-8.3%	14.7%	?	22.9%	?	47.3
CN(c1ccccc1)c1nccc(=O)[nH]1	·	-7.5%	4.0%	-2.0%	-3.3%	6.4
CC(=O)NCCNc1nc(-c2ccccc2C)nc2ccccc12	·	·	-25.6%	·	-23.7%	·
COC(=O)[C@]12CCCCC=C1N(Cc1ccc3c(c1)OCO3)C(=O)[C@H](CC(=O)N1CCSCC1)C2	·	·	?	·	?	0.0
O=C(c1ccc(COc2ccccc2Cl)o1)N1CCN(Cc2ccc3c(c2)OCO3)CC1	3.3%	-0.8%	16.4µM*!	?	20.6µM*	-12.7
Cc1nc(N2CCOCC2)c2cc(-c3ccccc3)sc2n1	-2.3%	0.4%[9.22 µM]	?	22.8%	18.4µM*	?
COc1ccc(C2C(C#N)=C(N)Oc3c2ccc2cccnc32)cc1OC (configuration not stated)	?	1.64µM*	3.26µM*	4.61µM*	2.59µM*	-9.6
COc1ccccc1-n1ncc2c(=O)[nH]c(SCC(=O)Nc3cccc(F)c3)nc21	?	·	-5.4%	·	-24.8%	·
Brc1ccc2oc3c(N4CCOCC4)ncnc3c2c1	4.7%	-4.2%	?	11.6%	11.6µM*	0.0
CCCCNC(=O)CSc1nc2cc3c(cc2c(=O)n1Cc1ccco1)OCO3	?	-0.4%	18.4µM*	4.6%	16.4µM*	9.3
N#Cc1ccc(-c2csc(NC3=NCCCCC3)n2)cc1	-5.9%	9.2%	?	?	?	-26.1
COc1ccc2cc(C(c3nnnn3C3CCCC3)N3CCOCC3)c3nnnn3c2c1 (configuration not stated)	-5.2%	4.6%	-15.0%	10.8%	-20.8%	1.9
SMILES	Chronic BCR inh	SW480 rerep	DT40 TDP1 CPT	MCF10A rereplic	DT40 TDP1 no CPT	IL1B secr inh
COCC1CCN(C(=O)c2cc(COc3ccccc3SC)on2)C1 (configuration not stated)	1.7%	-7.2%	?	-0.9%	-19.3%	5.3
O=C(O)CN1C(=O)/C(=C\c2ccccc2OCc2ccccc2)SC1=S	·	·	-4.3%	·	6.6%	25.6
N#Cc1ccc(-c2nc3ccc(Br)cn3c2Cc2cccc(Cl)c2)cc1	·	·	?	·	20.6µM*	-28.7
COc1ccc(S(=O)(=O)N(Cc2ccco2)Cc2cc3ccccc3[nH]c2=O)cc1	-5.4%	-2.1%	?	5.2%	?	-26.1
CCc1ccccc1NC(=O)C1CCN(c2nc3ccccc3[nH]2)CC1	·	·	-21.3%	·	-22.2%	·
Cc1ccc(NC(=O)CNC2CCCCC2)cc1Cl	-7.8%	?	?	3.6%	?	-8.4
Cc1ccc(CSC2=Nc3ccccc3C3=NC(CCC(=O)NCCc4ccccc4)C(=O)N23)cc1 (configuration not stated)	-0.5%	·	?	·	?	·
COc1ccc(NC(=O)CSc2ncc(-c3ccc(F)cc3)n2Cc2ccco2)cc1	?	3.4%[9.22 µM]	12.6µM*	?	15.8µM*	-61.6*
COc1ccc(C(=O)c2c(N)c(C(=O)Nc3ccccc3Cl)c3ccccn23)cc1	·	·	-14.9%	·	-6.5%	·
COc1ccc(OC)c(S(=O)(=O)N2CCC(C(=O)Nc3cccc(C(F)(F)F)c3)CC2)c1	1.2%	-4.9%	18.4µM*	12.0%	14.6µM*	-8.2
CC1(C)Cc2nc3oc4c(N5CCOCC5)ncnc4c3cc2CO1	-13.2%	-9.0%	?	11.9%	-21.7%	-18.7
O=C(Nc1ccccn1)c1ccc([N+](=O)[O-])o1	1.3%	?	16.4µM*	9.2µM*	16.4µM*	-91.6*
Fc1ccc(-c2csc(NC(=S)Nc3ccccc3)n2)cc1	2.9%	-4.1%	20.6µM*	?	?	30.9
Cn1cnc2c(=O)oc3ccc(S(=O)(=O)N4CCN(c5cccc(C(F)(F)F)c5)CC4)cc3c21	·	·	-7.3%	·	2.5%	·
CCOc1cc(CN2CCN(c3cccc(C(F)(F)F)c3)CC2)ccc1O	?	13.0%	16.4µM*	5.7%	16.4µM*	-15.2
CCCCn1c(-c2ccc(OC(F)F)cc2)nc2c1c(=O)[nH]c(=O)n2CC(C)C	0.4%	-4.8%	20.6µM*	4.0%	23.1µM*	30.9
COc1cccc(/C=N/Nc2ncnc3c2[nH]c2ccc(C)cc23)c1OC	-1.9%	6.3%	2.06µM*	0.6%	5.8µM*	149.1
COc1ccc2c(c1)CC(C(=O)N1CCC(C(N)=O)CC1)CO2 (configuration not stated)	·	·	-8.9%	·	-15.2%	·
CCn1c(SCC(=O)c2cc(C)ccc2C)nc2cc(S(=O)(=O)N3CCOCC3)ccc21	5.9%	12.3%	?	15.3%	18.4µM*	11.4
CCc1ccc2[nH]c(=O)c(C(c3nnnn3CCOC)N3CCN(c4ccccc4)CC3)cc2c1 (configuration not stated)	-1.3%	-1.9%	?	16.4%	18.4µM*	?

Assay outcomes (PubChem)
